From PubChem BioAssay
Rows were chosen to be rich in hits. Some 13% of all compounds tested hit in one or more screens of this group.
ALDH1A1 block = qHTS Assay for Inhibitors of Aldehyde Dehydrogenase 1 (ALDH1A1); Potency, µM (series often up to 75.3 µM), inactives show at the highest dose activity, negative = inhibition, most hits filed as inhibitors; Aldehyde dehydrogenase 1A1 (Homo sapiens), P00352; Purified ALDH1A1, NADH fluorescence, propionaldehyde substrate; AID 1030, 2008; 220,000 tested, 7.3% active; active means well fitted inhibition curve with a large enough effect, not every such curve was filed as active; inconclusive means small, poorly fitted or top-dose-only effect, or another doubt; inactive means no such curve, though single readings can be large or run the other way;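 further: potency means the concentration at half of the fitted maximal effect; plate controls were no enzyme wells and a reference inhibitor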
Sfp PPTase inh = qHTS Assay for Inhibitors of Bacillus subtilis Sfp phosphopantetheinyl transferase (PPTase). Potency, µM, without a hit: largest response in the series, negative = inhibition, actives largely listed as inhibitors. 4'-phosphopantetheinyl transferase ffp (Bacillus subtilis), Q9F4F7. AID 1490, 2009. Biochemical Sfp PPTase activity, qHTS. 310,000 tested, 3.5% active;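 further: the enzyme is Sfp with the accession as filed and its product quenches rhodamine fluorescence; potency means the concentration at half of the fitted maximal effect; 0% = enzyme reaction without inhibitor and -100% = no enzyme wells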
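After 15 min at room temperature with compound, 15 nM Sfp received 5 uM rhodamine-CoA plus 12.5 uM BHQ-2-ybbR (50 mM Hepes pH 7.6, 10 mM MgCl2). Rate came from the fluorescence difference over 30 min, ex 525/em 598 nm.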
LMNA splice mod = qHTS Assay for Modulators of Lamin A Splicing; 200,000 tested, 0.01% active; Potency, µM (top dose mostly 46.1 µM), for the others: top-dose ratio change, negative = inhibition, most hits filed as inhibitors; HeLa LMNA splicing GFP/RFP minigene ratio, 48 h; AID 1487, 2009; active means well fitted inhibition curve with a large enough effect in the signal ratio, with a control signal flat, not every such curve was filed as active; inconclusive means small, poorly fitted or top-dose-only effect, or effect the other way, or a change in a side signal; the % refers to the signal ratio; further: potency means the concentration at half of the fitted maximal effect; on the % scale 0 is the no-effect control and ±100 the full control effect
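Read-out is the ratio of GFP to DsRed2 object intensity, acquired by 488 nm laser-scanning cytometry on HeLa lamin A-EGFP minigene reporter cells. Compound incubation 48 hrs at 37 °C in Opti-MEM with 2% FBS; DMSO 0.5% final.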
miR-21 act = qHTS Assay for Modulators of miRNAs and/orActivators of miR-21 | 340,000 tested, under 10 active | Potency, µM (highest dose often 38.3 µM), inactives show top-dose activity change, positive = activation, usual class: activators | HeLa miR-21 FLuc reporter, luciferase, 48 h;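 further: % of control where 0% means no effect; miR-21 action dims this reporter so a rising signal means less miR-21 action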
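Luminescence from a firefly luciferase reporter carrying a miR-21 binding site downstream, stably expressed under a CMV promoter in HeLa cells that make miR-21 endogenously, reports miRNA modulation after 48 h compound exposure up to approximately 40uM final.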
JMJD2E inh = qHTS Assay for Inhibitors of Human Jumonji Domain Containing 2E (JMJD2E); Potency, µM (titrated, usually from 57.1 µM), for inactives: top-dose activity change, negative = inhibition, usual class: inhibitors; AID 2147, 2009; JMJD2E catalytic domain, FDH-coupled NADH fluorescence (FDH is formaldehyde dehydrogenase); 230,000 tested, 1.6% active; Lysine-specific demethylase 4E (Homo sapiens), B2RXH2; active means well fitted inhibition curve with a large enough effect, not every such curve was filed as active; inconclusive means small, poorly fitted or top-dose-only effect, or another doubt; inactive means no such curve, though single readings can be large or run the other way;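 further: potency means the concentration at half of the fitted maximal effect; 0% = wells with enzyme and -100% = buffer wells without enzyme; nearly all actives have a fitted effect of over 50% in size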
Target sequence (B2RXH2 1-337 limits assumed): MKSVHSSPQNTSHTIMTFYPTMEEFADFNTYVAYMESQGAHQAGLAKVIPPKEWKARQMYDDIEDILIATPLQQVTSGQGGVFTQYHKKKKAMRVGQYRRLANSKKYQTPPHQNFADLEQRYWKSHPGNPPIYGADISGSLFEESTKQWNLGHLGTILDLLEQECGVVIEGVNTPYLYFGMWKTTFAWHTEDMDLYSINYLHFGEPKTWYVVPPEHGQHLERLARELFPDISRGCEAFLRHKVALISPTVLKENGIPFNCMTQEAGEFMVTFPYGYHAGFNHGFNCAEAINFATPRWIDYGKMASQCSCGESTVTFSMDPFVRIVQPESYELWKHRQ
G9a block = qHTS Assay for Inhibitors of Histone Lysine Methyltransferase G9a. Histone-lysine N-methyltransferase EHMT2 (Homo sapiens), Q96KQ7. G9a H3K9 monomethylation, AlphaScreen, 2 h. Potency, µM (top dose mostly 102 µM), without a hit: at the highest dose activity, negative = inhibition, actives largely listed as inhibitors. 350,000 tested, 8.8% active; further: potency means the concentration at half of the fitted maximal effect; on the % scale 0 is the no-effect control and ±100 the full control effect; nearly all actives have a fitted effect of over 75% in size
Target sequence (Q96KQ7 913-1193 limits assumed): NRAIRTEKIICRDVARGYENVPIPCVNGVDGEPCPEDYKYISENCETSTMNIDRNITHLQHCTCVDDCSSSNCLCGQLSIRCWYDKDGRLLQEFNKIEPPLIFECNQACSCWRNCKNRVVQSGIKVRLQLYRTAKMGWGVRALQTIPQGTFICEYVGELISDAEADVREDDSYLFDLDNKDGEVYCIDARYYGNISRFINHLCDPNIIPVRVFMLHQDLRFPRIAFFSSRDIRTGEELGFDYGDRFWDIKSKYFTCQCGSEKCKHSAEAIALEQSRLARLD
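Readings reflect AlphaScreen signal from monomethyl-H3K9 antibody detection. HMT at 20 nM; substrate b-H3K9 500 nM; cofactor SAM 20 uM; 2 h RT reaction; compounds tested as titrations in qHTS with 15 min preincubation.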
* marks the source's active call; other numbers are inactive results; ? = inconclusive; · = no result shown; ! = a repeat was not active; [ ] = remark or other dose. Unless noted, the call rests on the fitted dose curve; in most records, active means well fitted curve in the direction sought with a large enough effect; inconclusive means small, poorly fitted or top-dose-only effect, or another doubt; inactive means no such curve, though single readings can be large; an effect the other way counts as inactive or inconclusive.

SMILES	ALDH1A1 block	Sfp PPTase inh	LMNA splice mod	miR-21 act	JMJD2E inh	G9a block
COC(=O)c1ccccc1NC(=O)Cn1c(=O)n(-c2ccc(C)cc2)c(=O)c2ccccc21	·	·	·	19%	·	3%[59 µM]
CCOC(=O)N1CCN(Cc2nc3cc(NC(=O)c4ccc(F)cc4)ccc3n2C(C)C)CC1	·	·	?	23%	·	2%[59 µM]
O=C1NC2(CCCCC2)Oc2ccccc21	16µM*	10%	-1%	-16%	-2%	0%[12.7 µM]
Cc1c(C(=O)Nc2cccc([N+](=O)[O-])c2)cnn1-c1ccccc1	·	-7%	·	-15%	·	·
CCOC(=O)c1[nH]c2ccc(Br)cc2c1NC(=O)CCN1CCC(C(=O)OCC)CC1	17%	7%	-20%	-6%	3%	50µM*
Cc1cc(C2=NNC(=NC3CC3)SC2)c(C)n1-c1ccccc1F	8.9µM*	45µM*	?	?	5%	?
Cc1ccc(C(=O)O)cc1NC(=S)NC(=O)c1ccc([N+](=O)[O-])cc1Cl	?	?	8%	12%	1%	?
Cc1ccc(C2=NN(C(=O)CSc3nc4ncc(Cl)cc4[nH]3)C(c3ccco3)C2)cc1 (stereo not given)	?	45µM*	-9%[46 µM]	-13%	-30%	22µM*
CCc1nn(C)c(-c2n[nH]c(=S)n2N)c1Cl	7%	45µM*	5%	1%	-9%	?
O=C(C[n+]1cc(Br)cc(Br)c1)c1ccc(Cl)cc1	·	4%	·	-2%	·	?
CSc1cccc(NC(=O)Cn2cccc2)c1	0.63µM*	-1%	8%	-2%	-3%	?
COc1ccccc1OCC(=O)NCc1ccco1	0%	4%	2%	-8%	0%	56µM*
Cn1cccc1C(=O)Nc1nc(-c2ccccn2)cs1	14µM*	-70%	?	6%	?	·
COc1ccc(NC(=O)c2cc3c(=O)n(Cc4cccs4)ccc3nc2C)c(OC)c1	·	·	-6%[46 µM]	-2%	·	-15%[59 µM]
O=C(c1csnn1)N1CCC2(CC1)CN(Cc1cc(C(F)(F)F)cc(C(F)(F)F)c1)C2	14%	20%	·	·	·	10%[12.7 µM]
CCn1cc(C(=O)NCc2ccc(C)cc2)c(=O)c2cc(S(=O)(=O)N3CCCCCC3)ccc21	·	·	12%[46 µM]	15%	·	-14%[59 µM]
CC(=O)Nc1cccc(-c2csc(Nc3cc(C)ccn3)n2)c1	?	-13%	?	8%	?	-2%[12.7 µM]
Cc1ccc(C)c(OCC(=O)Nc2nonc2NC(=O)COc2cc(C)ccc2C)c1	2%	?	?	-7%	1%	16µM*
Cc1ccnc(SCC(=O)c2cc3ccccc3o2)n1	-2%	-27%	-8%[46 µM]	-30%	-7%	45µM*
Cc1ccc(S(=O)(=O)NNC(=O)c2sc(NS(=O)(=O)c3ccccc3)nc2C)cc1	·	-7%	·	-1%	·	-14%
COc1ccc(N2C(S)=C(C#N)C(=O)NC2c2ccc(OC)c(OC)c2)cc1 (stereo not given)	?	22µM*	8%[46 µM]	2%	-11%	?
CC(=O)c1c(C)oc2c1cc(O)c1ccccc12	·	0%	·	-21%	11%	11%
O=C(O)c1cc(O)c2c(c1)[C@H]([C@H]1c3cc(C(=O)O)cc(O)c3C(=O)c3c(O[C@@H]4OC(CO)C(O)C(O)C4O)cccc31)c1cccc(O[C@@H]3OC(CO)C(O)C(O)C3O)c1C2=O (stereo not given in full)	-10%	56µM*	?	·	11µM*	-148%[2.33 µM]
COc1ccccc1N(C)S(=O)(=O)c1ccc(C(=O)N2CCCc3ccccc32)cc1	·	-5%	·	19%	·	1%
CC(=O)NNc1cc(N2CCOCC2)nc(N2CCOCC2)n1	?	?	·	-10%	?	45µM*
SMILES	ALDH1A1 block	Sfp PPTase inh	LMNA splice mod	miR-21 act	JMJD2E inh	G9a block
O=[N+]([O-])c1ccc(Cl)c(/C=N/N2CCN(c3ccccc3)CC2)c1	-4%	1%	21%	-9%	15%	32µM*
O=C(CCCCCNc1nc(=S)[nH]c2ccccc12)NCCC1=CCCCC1	2%	26%	27%[46 µM]	0%	1%	10%
CCC(C)C(=O)Nc1nc2c(s1)C(=O)CC(C)(C)C2 (stereo not given)	16µM*	6%	-13%	-22%	2%	-10%
CCN1C(=O)c2ccc(C(=O)NCc3ccccc3)cc2C1=O	4.5µM*	5%	20%	-1%	12%	-29%[59 µM]
COc1ccc(-c2nc3c(c(SCc4ccc(Br)cc4)n2)Cc2c(CO)cnc(C)c2O3)cc1	·	·	·	0%	·	-9%[59 µM]
CCOC(=O)C1=C(O)/C(=C/c2cn(CC(=O)N3CCCC3)c3ccccc23)SC1=Nc1ccccc1	3%	32µM*	-7%	-18%	-3%	-3%[59 µM]
O=C(NCCc1ccc(Cl)cc1)Nc1ccc(Cl)cc1	·	5%	·	-15%	-1%	·
COc1ccc(C)cc1Nc1c2c(nc3ccccc13)CCC2	·	1%	·	?	·	-14%
Cc1sc2ncnc(SCC(=O)N3CCCCC3)c2c1C	·	3%	·	-7%	·	18%
COc1ccc(N2C(=O)CC(N3CCCCC3)C2=O)cc1 (stereo not given)	18µM*	8%	·	-1%	5%	?
CSc1ccc(S(=O)(=O)NC2CC3CCC2C3)cc1 (stereo not given)	·	10%	·	-4%	·	·
O=C(NCc1ccccc1)C(=O)Nc1nccs1	-3%	-13%	5%[46 µM]	0%	?	13µM*
O=C(O)CCN1C(=O)/C(=C2\C(=O)N(Cc3ccccc3Cl)c3ccccc32)SC1=S	·	-16%	·	0%	·	?
COc1ccc(/C=C/C(=O)NC(=S)NNC(=O)Cc2cccs2)cc1	-5%	6%	?	-15%	?	32µM*
C/C(=N\NC(=O)Cc1csc(N2CCOCC2)n1)c1ccccc1	1%	-9%	-11%	2%	4%	13%
CC(=O)N[C@H](CS)C(=O)O	3%	-39%	·	·	?	2%[2.33 µM]
C/C=C/COC(=O)c1[nH]c2c(c1C)C(=O)CC(c1ccco1)C2 (stereo not given)	?	50µM*	?	27%	-2%	45µM*
COC(=O)C1=C(C)NC(=S)NC1c1ccc(-c2cc(Cl)ccc2Cl)o1 (stereo not given)	·	40µM*	·	17%	-6%	?
